± gives the standard deviation of the averaged measurements. Over roughly 33,000 sequences, “E-score (dimensionless, -0.5 to 0.5)” has its median near -0.046; the highest 2% begin near 0.36. For the sample, the highest values were picked, then their nearest neighbours and some sequences at random.
system: T1, SpTbr T-box DNA-binding domain (GST fusion); test: PBM E-score of 8-mer (E-score (dimensionless, -0.5 to 0.5)); Tbr is Tbrain of the sea star Patiria miniata (Pm) or the sea urchin Strongylocentrotus purpuratus (Sp); higher = stronger binding preference; conditions: the construct has about 5 more residues each side
T1 sequence: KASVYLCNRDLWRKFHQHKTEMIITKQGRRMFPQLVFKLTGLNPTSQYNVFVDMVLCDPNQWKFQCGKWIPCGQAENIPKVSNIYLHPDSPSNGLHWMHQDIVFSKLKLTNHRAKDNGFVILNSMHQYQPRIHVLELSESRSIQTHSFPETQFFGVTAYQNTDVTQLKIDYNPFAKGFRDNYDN
Procedure, shortened: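 Universal Agilent oligonucleotide arrays, made double-stranded by primer extension, were incubated with 200 nM GST-fused Tbr T-box DNA-binding domain in PBS (pH 7.5). The protein was expressed in BL21 E. coli at 20 °C and purified by glutathione affinity chromatography. After scanning and quantification, the Universal PBM Analysis Suite assigned an enrichment E-score to each ungapped 8-mer, averaged over duplicate arrays.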

Row | Sequence | PBM E-score of 8-mer
1 | CACAACCA | 0.133 ± 0.025
2 | AGTGCTAA | 0.412 ± 0.015
3 | TATTCACA | 0.423 ± 0.023
4 | ATGTGCCG | 0.175 ± 0.032
5 | ACGAAAGT | 0.00641 ± 0.0039
6 | GCCCGACC | -0.213 ± 0.054
7 | CCCTTAGG | 0.00499 ± 0.015
8 | AGTGTCAC | 0.43943 ± 0.00026
9 | GCTTACAC | 0.219 ± 0.012
10 | GGGGGTGA | 0.289 ± 0.03
11 | AATTGGAC | -0.187 ± 0.049
12 | AATAGCAT | -0.0159 ± 0.004
13 | GCACCTCA | 0.343 ± 0.02
14 | AGCGTGAT | 0.28 ± 0.022
15 | GGGGAGCA | -0.25 ± 0.0084
16 | GTCAATAA | 0.129 ± 0.034
17 | CAACCTGA | -0.0529 ± 0.059
18 | CGATACAG | -0.0251 ± 0.13
19 | CACCTGCG | 0.425 ± 0.0075
20 | AGCCGTCG | 0.0127 ± 0.019
21 | ACGTGTTA | 0.431 ± 0.015
22 | AAATAGCG | 0.169 ± 0.013

Row | Sequence | PBM E-score of 8-mer
23 | TACACCTA | 0.377 ± 0.0086
24 | AGAGTGAC | 0.145 ± 0.013
25 | CAAAAAAA | -0.1537 ± 0.00074
26 | TATGTTAA | 0.0661 ± 0.067
27 | AACAGGTG | 0.364 ± 0.028
28 | ATATGTTG | -0.00329 ± 0.071
29 | CGCCGGCG | 0.1618 ± 0.00064
30 | AAGAGGTC | -0.128 ± 0.01
31 | GAGCCAGC | 0.0706 ± 0.066
32 | GACGGGCA | -0.2934 ± 0.0011
33 | GCACCTAA | 0.339 ± 0.04
34 | AGAGAGAG | 0.0384 ± 0.024
35 | ACTGTCTG | 0.126 ± 0.021
36 | ATGCGATA | 0.0476 ± 0.028
37 | CACGTGTA | 0.272 ± 0.0034
38 | CAGTGCAG | -0.179 ± 0.024
39 | GCACCCTA | 0.118 ± 0.032
40 | ACACCTGG | 0.44 ± 0.029
41 | TACTTCGA | -0.0694 ± 0.013
42 | CACCTAAA | 0.3188 ± 0.00098
43 | CCGACACA | 0.36 ± 0.022
44 | GGGTGAAA | -0.0551 ± 0.015

Row | Sequence | PBM E-score of 8-mer
45 | CTCAACAC | 0.269 ± 0.022
46 | GACACCGC | 0.244 ± 0.061
47 | AGACACCT | 0.4345 ± 0.003
48 | GTGCGTCA | 0.187 ± 0.009
49 | ATTTGTGA | 0.181 ± 0.085
50 | ATGATGGA | -0.179 ± 0.029
51 | GTGTGACA | 0.457 ± 0.0047
52 | CTCACATC | 0.377 ± 0.013
53 | CCCCTTAG | -0.184 ± 0.068
54 | AATTCACA | 0.297 ± 0.035
55 | CTGCGAAC | 0.365 ± 0.0088
56 | GGTGCTAC | 0.42 ± 0.007
57 | GGCGTGAC | 0.388 ± 0.0071
58 | AGCTAGCG | 0.0935 ± 0.042
59 | GCTTGTCA | 0.12044 ± 2.8e-05
60 | GGGCGAGA | 0.222 ± 0.0041
61 | CTCCAAAC | -0.0591 ± 0.11
62 | GCCAGGCC | -0.217 ± 0.036
63 | CACACGTA | 0.356 ± 0.0042
64 | GCAGGTCA | 0.036 ± 0.077
65 | GTGCTCTA | -0.178 ± 0.029
66 | CCTCCTAA | -0.2059 ± 0.001

Row | Sequence | PBM E-score of 8-mer
67 | CTGAAAGC | -0.193 ± 0.033
68 | AGACACCG | 0.0814 ± 0.026
69 | ATTAGCAA | -0.0446 ± 0.11
70 | CTGGTGCC | 0.141 ± 0.076
71 | CCCTAACC | -0.113 ± 0.029
72 | ACACCTCG | 0.4804 ± 0.0036
73 | AGTGTCAT | 0.405 ± 0.017
74 | GACACCCA | 0.374 ± 0.032
75 | ATCGCACG | 0.345 ± 0.027
76 | GCTGGGCC | -0.144 ± 0.0084
77 | ACTCTCAC | 0.285 ± 0.036
78 | CCGGGATC | -0.0846 ± 0.051
79 | AGGCTGGG | -0.179 ± 0.012
80 | GTCTAGAA | -0.242 ± 0.049
81 | ACTGCCTA | -0.14 ± 0.028
82 | GGAGACAC | 0.193 ± 0.045
83 | AACCACCC | -0.022 ± 0.044
84 | GAAGCCTA | -0.182 ± 0.037
85 | ACGTGCGA | 0.4353 ± 0.0022
86 | ATTCACGC | 0.424 ± 0.0061
87 | AGTCACAG | 0.0674 ± 0.028

— the supplement of paper PMC4166925
